# Test results from the supplement of paper PMC6411743.
# ± gives the standard deviation of the averaged measurements. The full data set covers some 6,500 targets. This sample favours those with the largest changes.
# How the values were obtained:
# Assay in all cases: NP40-soluble protein abundance relative to vehicle (solubility fold change) (ratio); higher = more soluble protein in presence of ATP
# I3L0H8|Q9NUU7|Q9NUU7-2 = biological target: T1, I3L0H8|Q9NUU7|Q9NUU7-2 (UniProt Q9NUU7)
# T1 sequence (whole entry): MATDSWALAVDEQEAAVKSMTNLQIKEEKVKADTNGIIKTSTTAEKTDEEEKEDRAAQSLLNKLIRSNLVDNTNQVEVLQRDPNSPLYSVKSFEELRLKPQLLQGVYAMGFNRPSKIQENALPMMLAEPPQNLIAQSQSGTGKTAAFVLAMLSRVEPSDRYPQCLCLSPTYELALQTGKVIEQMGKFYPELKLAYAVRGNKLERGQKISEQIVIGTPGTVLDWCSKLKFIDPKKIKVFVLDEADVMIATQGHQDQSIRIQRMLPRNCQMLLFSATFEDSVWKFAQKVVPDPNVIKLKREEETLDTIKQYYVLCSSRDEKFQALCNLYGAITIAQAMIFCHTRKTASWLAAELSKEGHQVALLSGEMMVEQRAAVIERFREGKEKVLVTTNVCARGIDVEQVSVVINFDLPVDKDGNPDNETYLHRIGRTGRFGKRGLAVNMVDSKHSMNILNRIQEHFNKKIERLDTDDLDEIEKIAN
# How it was run: (§1)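 In three independent experiments, Jurkat crude lysate made by Dounce homogenisation was treated for 10 min at room temperature and then 3 min at 37 °C with eight concentrations ranging from 0.1 to 10 mM. It was then solubilised with 0.8% NP40 plus benzonase for 60 min at 4 °C and ultracentrifuged. The supernatant was TMT-labelled for LC-MS/MS, and each value is the fold change against the detergent-processed vehicle for the same replicate, using vsn-normalised intensities.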
# J3KPS0|Q9NXW2 = biological target: T2, J3KPS0|Q9NXW2 (UniProt Q9NXW2)
# T2 sequence (whole entry): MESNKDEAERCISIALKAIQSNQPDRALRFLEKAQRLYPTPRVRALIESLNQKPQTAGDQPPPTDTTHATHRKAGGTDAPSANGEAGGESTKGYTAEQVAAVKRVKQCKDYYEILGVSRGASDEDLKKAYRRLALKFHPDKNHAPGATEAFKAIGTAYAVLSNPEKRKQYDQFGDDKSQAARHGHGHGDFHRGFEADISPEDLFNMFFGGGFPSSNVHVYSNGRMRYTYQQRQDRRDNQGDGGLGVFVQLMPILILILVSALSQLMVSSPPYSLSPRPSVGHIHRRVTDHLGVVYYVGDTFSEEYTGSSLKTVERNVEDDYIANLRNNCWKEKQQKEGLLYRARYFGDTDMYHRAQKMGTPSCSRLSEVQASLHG
# How it was run: as §1
# SNAP23 = biological target: T3, SNAP23 (UniProt O00161)
# T3 sequence (whole entry): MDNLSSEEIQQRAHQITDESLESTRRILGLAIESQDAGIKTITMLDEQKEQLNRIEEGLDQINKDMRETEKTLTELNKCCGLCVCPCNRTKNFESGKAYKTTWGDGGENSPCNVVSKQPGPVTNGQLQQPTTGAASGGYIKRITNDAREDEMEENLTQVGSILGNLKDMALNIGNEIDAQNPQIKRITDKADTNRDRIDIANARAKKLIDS
# How it was run: as §1
# UniProt O14966|O14966-2 = biological target: T4, UniProt O14966|O14966-2
# T4 sequence (whole entry): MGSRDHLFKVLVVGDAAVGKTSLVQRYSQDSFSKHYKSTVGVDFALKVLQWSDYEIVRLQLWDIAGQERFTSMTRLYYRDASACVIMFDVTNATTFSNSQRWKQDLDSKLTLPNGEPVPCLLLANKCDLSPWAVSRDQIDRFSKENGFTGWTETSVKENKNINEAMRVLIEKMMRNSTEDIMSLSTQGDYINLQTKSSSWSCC
# How it was run: as §1
smiles,measurement,setting,value
Nc1ncnc2c1ncn2[C@@H]1O[C@H](COP(=O)(O)OP(=O)(O)OP(=O)(O)O)[C@@H](O)[C@H]1O [adenosine triphosphate],NP40-soluble protein abundance,I3L0H8|Q9NUU7|Q9NUU7-2; concentration: 1mM,1.03 ± 0.02
same,NP40-soluble protein abundance,I3L0H8|Q9NUU7|Q9NUU7-2; concentration: 2mM,1.03 ± 0.028
same,NP40-soluble protein abundance,I3L0H8|Q9NUU7|Q9NUU7-2; concentration: 4mM,1 ± 0.03
same,NP40-soluble protein abundance,I3L0H8|Q9NUU7|Q9NUU7-2; concentration: 6mM,1.02 ± 0.058
same,NP40-soluble protein abundance,I3L0H8|Q9NUU7|Q9NUU7-2; concentration: 8mM,1.02 ± 0.012
same,NP40-soluble protein abundance,I3L0H8|Q9NUU7|Q9NUU7-2; concentration: 10mM,1.02 ± 0.013
same,NP40-soluble protein abundance,J3KPS0|Q9NXW2; concentration: 1mM,0.902 ± 0.035
same,NP40-soluble protein abundance,J3KPS0|Q9NXW2; concentration: 2mM,0.898 ± 0.056
same,NP40-soluble protein abundance,J3KPS0|Q9NXW2; concentration: 4mM,0.867 ± 0.058
same,NP40-soluble protein abundance,J3KPS0|Q9NXW2; concentration: 6mM,0.846 ± 0.12
same,NP40-soluble protein abundance,J3KPS0|Q9NXW2; concentration: 8mM,0.845 ± 0.11
same,NP40-soluble protein abundance,J3KPS0|Q9NXW2; concentration: 10mM,0.833 ± 0.1
same,NP40-soluble protein abundance,SNAP23; concentration: 1mM,0.944 ± 0.077
same,NP40-soluble protein abundance,SNAP23; concentration: 2mM,0.947 ± 0.024
same,NP40-soluble protein abundance,SNAP23; concentration: 4mM,0.943 ± 0.021
same,NP40-soluble protein abundance,SNAP23; concentration: 6mM,1 ± 0.061
same,NP40-soluble protein abundance,SNAP23; concentration: 8mM,0.921 ± 0.02
same,NP40-soluble protein abundance,SNAP23; concentration: 10mM,0.883 ± 0.03
same,NP40-soluble protein abundance,UniProt O14966|O14966-2; concentration: 1mM,0.995 ± 0.072
same,NP40-soluble protein abundance,UniProt O14966|O14966-2; concentration: 2mM,1.01 ± 0.075
same,NP40-soluble protein abundance,UniProt O14966|O14966-2; concentration: 4mM,0.958 ± 0.099
same,NP40-soluble protein abundance,UniProt O14966|O14966-2; concentration: 6mM,1.03 ± 0.09
same,NP40-soluble protein abundance,UniProt O14966|O14966-2; concentration: 8mM,0.99 ± 0.1
same,NP40-soluble protein abundance,UniProt O14966|O14966-2; concentration: 10mM,1.01 ± 0.04
